# Rows were chosen to be rich in hits. Some 17% of all compounds tested hit in one or more screens of this group.
# TDP1 cell CPT: qHTS for Inhibitors of human tyrosyl-DNA phosphodiesterase 1 (TDP1): qHTS in cells in presence of CPT. chicken DT40 Tdp1-/-;hTDP1 cells + 20 nM CPT, ATP luminescence, 48 h. Potency, µM (series often up to 46.2 µM), for the others: at the top dose activity change, negative = growth inhibition, hits mostly inhibitors. 420,000 compounds, 12% hits; further: on the % scale 0 is the no-effect control and ±100 the full control effect; nearly all actives have a fitted effect of over 55% in size
#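 Chicken DT40 Tdp1-/- cells stably complemented with human TDP1 were seeded at 400 cells/well in medium containing 20 nM camptothecin, exposed to pin-transferred compounds, and grown at 37 °C for at least 48 hr. Viability was read as ATP luminescence.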
# ATXN2 expr inh: Primary qHTS for Inhibitors of ATXN expression; HEK-293 ATXN2-luciferase reporter, luminescence, 24 h; Potency, µM (top dose mostly 57 µM), without a hit: at the highest dose activity change, negative = inhibition, most hits filed as inhibitors; 360,000 compounds, 0.72% hits; AID 1745845, 2022; further: on the % scale 0 is the no-effect control and ±100 the full control effect; nearly all actives have a fitted effect of over 55% in size
#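 qHTS (up to 57 uM final) was run with 24 h compound exposure of reporter cells at 37 °C. Each well was multiplexed: SteadyGlo luminescence measured ATXN2-luciferase expression after a fluorogenic Gly-Phe-AFC viability readout (25 uM final).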
# TDP1 cell noCPT: qHTS for Inhibitors of human tyrosyl-DNA phosphodiesterase 1 (TDP1): qHTS in cells in absence of CPT. DT40 Tdp1-/- hTDP1 cells, no CPT, ATP luminescence, 48 h. Potency, µM (doses to about 46.2 µM), for inactives: at the top dose activity change, negative = growth inhibition, actives largely listed as inhibitors. 420,000 compounds, 15% hits; further: on the % scale 0 is the no-effect control and ±100 the full control effect; nearly all actives have a fitted effect of over 55% in size
#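 Chicken DT40 Tdp1-/- cells stably complemented with human TDP1 were seeded at 400 cells/well with DMSO in place of 20 nM camptothecin. After compound pinning, cells grew at least 48 hr at 37 °C; viability read by CellTiter-Glo luminescence.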
# TGFb inhibitor: qHTS for Inhibitors of TGF-b; HepG2 CAGA-GFP TGF-b/SMAD3 reporter, GFP fluorescence, 18 h; TGF-beta stimulated, 500 pg/mL final; Potency, µM (doses to about 46.1 µM), for inactives: at the top dose activity, negative = inhibition, actives largely listed as inhibitors; 410,000 compounds, 1.2% hits; AID 588855, 2011; further: on the % scale 0 is the no-effect control and ±100 the full control effect; nearly all actives have a fitted effect of over 65% in size
#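 HEPG2 CAGA-GFP, 1000 cells/well; 2 h settle, 37 C; cpd via pin tool; TGF-b 500 pg/mL final; 18 h, 37 C; GFP imaging ex488/em500-530; %Activity normalised to -TGF-b and +DMSO controls; CRC fit, curve class.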
# HepG2 tox: qHTS for Inhibitors of TGF-b: Cytotox Counterscreen. HepG2 CAGA-GFP viability, ATP luminescence, 18 h. Potency, µM (series often up to 46.1 µM), for inactives: at the highest dose activity change, negative = cytotoxicity, actives largely listed as cytotoxic. 410,000 compounds, 0.76% hits
#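 CellTiter-Glo luminescence gave cytotoxicity after 18 hours at 37 degrees C. The cells were HepG2 CAGA-GFP in 1% FBS DMEM, stimulated with 500 pg/mL TGF-beta after compound addition. %Activity was normalised to no-cell wells (complete cell-killing) and DMSO (no toxicity), and curves were fitted and classified.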
# ATXN viability: Viability Counterscreen for Primary qHTS for Inhibitors of ATXN expression; S2 cells (HEK-293 line with an ATXN2-luciferase reporter) viability, CellTiter-Fluor protease fluorescence, 24 h; Potency, µM (series often up to 56.7 µM), hits mostly cytotoxic; 400,000 compounds, 0.49% hits; AID 651635, 2014; further: nearly all actives have a fitted effect of over 40% in size
# Starred values were filed as active, the others as inactive; i = inactive; ? = inconclusive; · = no result shown; [ ] = another dose, or the depositor's remark. The call rests on the fitted dose curve; in most records, active means well fitted curve in the direction sought with a large enough effect; inconclusive means small, poorly fitted or top-dose-only effect, or another doubt; inactive means no such curve, though single readings can be large; an effect the other way counts as inactive or inconclusive. Potency means the concentration at half of the fitted maximal effect.
SMILES,TDP1 cell CPT,ATXN2 expr inh,TDP1 cell noCPT,TGFb inhibitor,HepG2 tox,ATXN viability
CC(C)NC(=O)CSc1cn(CC(=O)N2CCCCCC2)c2ccccc12,-13%,·,-21%,-10%,-1%,·
O=S(=O)(c1ccccc1)N1N=C(c2ccc(O)cc2)CC1c1ccco1 (stereo not given),8.2µM*,-19%,7.3µM*,?,-13%,i
CCOC(=O)c1c(S(=O)(=O)N2CCC(C(=O)N3CCN(c4ccc(F)cc4)CC3)CC2)c(C)n(C)c1C,-18%,-3%,-29%,3%,-22%,i
COC(=O)c1ccc(CSc2nc3ccccc3c(=O)n2-c2ccc(OC)c(OC)c2)o1,16µM*,-18%,?,-16%,-10%,i
Cc1ccc(C)c(SCC(=O)c2ccc[nH]2)c1,?,-7%,?,-14%,-25%,i
COC(=O)[C@]1(Cc2ccccc2)N[C@H](CN(C)C(=O)Nc2ccc(F)cc2)[C@@H]2C(=O)N(Cc3ccccc3)C(=O)[C@@H]21,?,2%,15µM*,?,-5%,?
S=c1[nH]c(-c2ccccc2)cn1/N=C/c1ccc(Br)cc1,3.7µM*,9%,4.6µM*,15%,-5%,i
O=C(Nc1ccccc1N1CCOCC1)c1cc2ccccc2o1,16µM*,2%,-26%,-6%,-6%,i
Cc1cc(C)c(C)c(OC(=O)c2sc(Cl)nc2C)c1,7.3µM*,20µM*,8.2µM*,0%,1%,22µM*
CC1=C(C(=O)Nc2ccc(Cl)cc2)C(CC(C)C)n2nc(SCc3ccccc3C)nc2N1 (stereo not given),?,2%,?,10%,1%,i
COc1cccc(CNCc2cccn2-c2nnc(N3CCN(c4ccccc4)CC3)s2)c1,?,?,?,?,-29%,i
CCN(CC)C(=O)C1CCCN(c2ncnc3c2c(-c2ccccc2)cn3-c2cccc(C)c2)C1 (stereo not given),15µM*,·,?,-4%,0%,·
Cc1cc2ccccc2n1-c1ccc(C(=O)N2CCC(C(=O)NCc3ccccc3Cl)CC2)s1,16µM*,·,-97%,-18%,-32%,·
C=CCC(NC(=O)N(C)C)(C(=O)OC)C(C)O (stereo not given),9%,·,4%,·,·,·
CCOP(=O)(OCC)c1ccc2c(c1)C(=O)c1ccccc1CC2,·,1%,·,-3%,0%,i
COc1ccc(CN2C[C@H](Cc3ccccc3)[C@@H](CC(=O)Nc3ccccc3)C2=O)cc1,22µM*,?,16µM*,?,-13%,?
O=C(c1ccc2oc(CCc3ccccc3)nc2c1)N1CC[C@H](O)C1,-2%,·,3%,1%,-10%,i
COc1cc2cc(C(=O)Nc3ccccc3)c(N)nc2cc1OC,?,3%,21µM*,17%,12%,i
CC(=NNC(=S)N1CCN(c2ccccn2)CC1)c1nccs1,0.015µM*,?,0.016µM*,?,1%,?
O=C(Nc1ccc(Cl)cc1)Nc1nnc(CSCc2ccccc2Cl)s1,16µM*,0%,12µM*,?,6%,i
CCSc1nnc(NC(=O)C2Cc3ccccc3CN2S(=O)(=O)CC)s1 (stereo not given),?,1%,16µM*,-8%,-38%,i
Cc1cccc(C)c1C(O)c1ncc(-c2ccc(F)cc2)[nH]1 (stereo not given),?,7%,?,-16%,-36%,?
O=C(c1ccc(CS(=O)c2ccccc2Cl)o1)N1CCN(c2cccc(C(F)(F)F)c2)CC1 (stereo not given),0.65µM*,·,0.52µM*,?,-36%,·
COc1ccc(Nc2c(-c3ccco3)nc3ccc(C)cn23)cc1,-21%,·,-15%,4%,0%,i
O=C(CN(Cc1ccc(Cl)cc1)C(=O)CNS(=O)(=O)c1ccccc1)NCC1CCCO1 (stereo not given),-5%,-3%,-8%,14%,16%,i
SMILES,TDP1 cell CPT,ATXN2 expr inh,TDP1 cell noCPT,TGFb inhibitor,HepG2 tox,ATXN viability
COc1ccc(NC(=O)c2cc([N+](=O)[O-])nn2Cc2ccccc2)c(C)c1,0%,25%,?,2%,-9%,i
Cc1ccnc(N/C=C(\C#N)c2nc(-c3cccc(Br)c3)cs2)c1,21µM*,?,18µM*,66%,-16%,i
Cc1ccc(C)c(NC(=O)CCCN2C(=O)C(c3ccccc3)Oc3cccnc32)c1 (stereo not given),18µM*,-10%,23µM*,4%,-18%,i
COc1cc2[nH]c(=S)nc(NCCc3ccc(S(N)(=O)=O)cc3)c2cc1OC,0%,1%[11.3 µM],0%,-6%,0%,i
CC(Oc1ccc(Cl)cc1Cl)C(=O)NCCCN1CCOCC1 (stereo not given),11%,3%,-18%,-20%,-33%,i
CC(Oc1ccc(Br)cc1)C(=O)NCC(c1cccs1)N1CCOCC1 (stereo not given),-29%,-15%,?,2%,9%,?
CNS(=O)(=O)c1cccc(C(=O)OCC(=O)c2cc(C)n(-c3ccc4c(c3)OCO4)c2C)c1,-11%,-5%,-29%,-7%,9%,i
O=C(CSc1ncnc2c1cnn2-c1ccccc1)NC1CCS(=O)(=O)C1 (stereo not given),-28%,5%,8.2µM*,4%,-4%,?
COc1ccc(C2(CNC(=O)c3cccc([N+](=O)[O-])c3)CCCCC2)cc1OC,16µM*,-6%,10µM*,0%,-17%,i
CCN(CC)c1nn2c(=O)c(C(=O)NCCc3ccccc3C)cnc2s1,16µM*,·,?,0%,-22%,·
CN(Cc1nccn1C)C(=O)C1CCC(=O)N(CCc2ccc(Cl)cc2)C1 (stereo not given),3%,2%,-6%,10%,8%,i

# Compound activity (PubChem BioAssay)
